Assay results from PubChem BioAssay (NCATS).
Inconclusive results are not listed. A number with no mark means an inactive call. Active and inactive are the calls of the source. The call rests on the fitted dose curve; in most records, active means well fitted activation curve with a large enough effect; inconclusive means small, poorly fitted or top-dose-only effect; inactive means no such curve, though single readings can be large or run the other way. Starred links: 1 amine or outer side, 2 acyl side, 3 side chain; linkers in the order of their positions; H or OH if unused. Positions of bridges follow the written chain, without caps; N, C: chain ends. Non-standard residues stand in square brackets, D forms with d. Residues, ends and D or L forms follow the SMILES beside them. ξ: configuration not given here. *: point of attachment. X11 = NC1=NCCC(C(N[*:1])C(=O)[*:2])N1; ΔAla(3-NHCONH2) = NC(=O)NC=C(N)C(=O)O; ξβ3hOrn = NCCCC(N)CC(=O)*; Dap = NC[CH](N)C(=O)O

Each compound was assayed against Cellular tumor antigen p53 (Homo sapiens) (UniProt P04637) (assay: Primary qHTS for small molecule compounds that upregulate eGFP-tagged delta133p53alpha (in N-terminal) cells. (AID 2060322; further: nearly all actives have a fitted effect of over 75% in size;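 on activation: series mostly up to about 56 µM; 0% = DMSO vehicle and 100% = reference activator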)). Conditions: NCI-H358 eGFP-delta133p53alpha fluorescence, 24 h; activation: hits give high values.
Method in brief: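 NCI-H358 cells pre-induced 24 h with 10 ng/ml doxycycline to express N-terminal eGFP-delta133p53alpha, then dosed 24 h at 37C without doxycycline; fixed, Hoechst-stained, GFP intensity by laser scanning cytometry, normalized to DMSO (0%) and 57.5 uM 5-azacytidine (100%).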
Potency means the concentration at half of the fitted maximal effect.

Sequence of Cellular tumor antigen p53 (Homo sapiens) (P04637 whole entry, looked up): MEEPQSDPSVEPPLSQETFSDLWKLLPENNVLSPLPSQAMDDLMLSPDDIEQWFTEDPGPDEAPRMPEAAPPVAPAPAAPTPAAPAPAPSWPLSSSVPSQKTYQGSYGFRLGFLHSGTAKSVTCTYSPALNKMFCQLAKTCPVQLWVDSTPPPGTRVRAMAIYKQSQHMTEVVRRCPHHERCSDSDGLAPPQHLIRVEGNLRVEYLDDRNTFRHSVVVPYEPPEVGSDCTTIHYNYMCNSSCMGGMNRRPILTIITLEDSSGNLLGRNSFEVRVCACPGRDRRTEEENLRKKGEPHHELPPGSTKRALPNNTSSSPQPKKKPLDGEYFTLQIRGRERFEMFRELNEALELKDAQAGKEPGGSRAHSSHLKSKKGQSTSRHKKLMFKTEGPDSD

| SMILES | activation [%] | Potency |
| --- | --- | --- |
| CC(=O)N1CCN(c2ccc(O)cc2)CC1 | -15.3 |  |
| O=C1NC(c2ccccc2)(c2ccccc2)C(=O)N1COP(=O)(O)O | -11.9 |  |
| CCC(=C(CC)c1ccc(O)cc1)c1ccc(O)cc1 | -17 |  |
| COc1cc(C=O)ccc1O | 5.02 |  |
| CC(C)N1[N]C(=C2C=c3cc(O)ccc3=N2)c2c(N)ncnc21 | 11.7 |  |
| CN(C)c1ccc(C(=O)NCCCCCC(=O)NO)cc1 | 10.1 |  |
| C[N+]1(C)CCC(=C(c2ccccc2)c2ccccc2)CC1 | 28.8 |  |
| Nc1ccc(S(=O)(=O)c2ccc(N)cc2)cc1 | 7.53 |  |
| Cc1ccc(NC2=CC(=O)c3sc(C)nc3C2=O)cc1 |  | 3.85 µM (active) |
| O=C1c2ccccc2C(=O)C1c1ccc(Br)cc1 | -22 |  |
| O=C(O)c1ccccc1Nc1cccc(C(F)(F)F)c1 | -19.8 |  |
| COc1cc(OC)nc(O[C@H](C(=O)O)C(OC)(c2ccccc2)c2ccccc2)n1 | -22 |  |
| CCCCCCCCCCCCCC(=O)OC(C)C | 14.1 |  |
| Cc1c(C(N)=O)cc([N+](=O)[O-])cc1[N+](=O)[O-] | -8.37 |  |
| CCCCN(CCCC)CCCOC(=O)c1ccc(N)cc1 | -2.51 |  |
| CCOC(=O)[C@H](CCc1ccccc1)N[C@@H](C)C(=O)N1[C@@H](C(=O)O)C[C@H]2CCC[C@@H]21 | 0.313 |  |
| O=c1[nH]c(=O)n([C@H]2C[C@@H](O)[C@@H](CO)O2)cc1F | -18.9 |  |
| CCN(CC)CCNc1ccc(CO)c2sc3ccccc3c(=O)c12 | 28.5 |  |
| CCNC(=O)/C=C/c1cccc(Br)c1 | -10.9 |  |
| CCN(CC)CCNC(=O)c1c(C)[nH]c(C=C2C(=O)Nc3ccc(F)cc32)c1C |  | 12.5 µM (active) |

| SMILES | activation [%] | Potency |
| --- | --- | --- |
| CC[C@H]1OC(=O)[C@H](C)[C@@H](O[C@H]2C[C@@](C)(OC)[C@@H](O)[C@H](C)O2)[C@H](C)[C@@H](O[C@@H]2O[C@@H](C)C[C@H](N(C)C)[C@@H]2O)[C@](C)(O)C[C@@H](C)C(=O)[C@H](C)[C@@H](O)[C@]1(C)O | 29.3 |  |
| NC(CS)C(=O)O (stereo not given) | -24.3 |  |
| OC[C@H]1O[C@@H](O[C@H]2[C@@H](O)[C@@](O)(CO)O[C@@H]2CO)[C@H](O)[C@@H](O)[C@@H]1O | 0.771 |  |
| CCCCC/C=C\C/C=C\CCCCCCCC(=O)NC(C)c1ccccc1 (stereo not given) | 0 |  |
| NCCCC(N)CC(=O)NCC1NC(=O)C(CO)NC(=O)C(N)CNC(=O)C(C2CCN=C(N)N2)NC(=O)C(=CNC(N)=O)NC1=O (stereo not drawn) (H-[Dap]S[Dap](ξβ3hOrn)[ΔAla(3-NHCONH2)][X11]; lactam 1-C; configuration not given here) | -4.18 |  |
| O=C(O)c1c(O)c(-c2ccccc2)nc2ccccc12 | 22 |  |
| CC1(C)O[C@@H]2[C@@H](CO[C@@]3(COS(N)(=O)=O)OC(C)(C)O[C@@H]23)O1 | -2.51 |  |
| CN(C)CCn1nnnc1SCC1=C(C(=O)O)N2C(=O)[C@@H](NC(=O)Cc3csc(N)n3)[C@H]2SC1 | -0.565 |  |
| C[N+]1(C)CCCC(OC(=O)C(O)(c2ccccc2)c2ccccc2)C1 (stereo not given) | -37.9 |  |
| CCOC(=O)c1ccc(N)cc1 | 8.37 |  |
| CCC(Cc1c(I)cc(I)c(N)c1I)C(=O)O (stereo not given) | 29.9 |  |
| Cc1ncc(Cl)cc1NCc1ccc(C(=O)N[C@@H](CC2CCCC2)C(=O)NC2CC2)s1 | -39.1 |  |
| CC1(C)OC(=O)NC1=O | -15.3 |  |
| CCc1nn(CCCN2CCN(c3cccc(Cl)c3)CC2)c(=O)n1CCOc1ccccc1 | -3.35 |  |
| CC(C)(C)c1[nH]cnc1C=c1[nH]c(=O)c(=Cc2ccccc2)[nH]c1=O | -1.26 |  |
| COC(=O)[C@@H]1[C@H]2C[C@@H]3c4[nH]c5ccccc5c4CCN3C[C@@H]2CC[C@@H]1O | 21.4 |  |
| C[C@@H]1CN(CCCn2c3ccccc3c3ccccc32)C[C@H](C)N1 | 16.4 |  |
| CC1(C)C(=O)CCC2(C)C1C(O)C=C1COC(=O)C12O (stereo not given) | 25.2 |  |
| C=C[C@@]1(C)CC(=O)[C@]2(O)[C@@]3(C)[C@@H](O)CCC(C)(C)[C@@H]3[C@H](O)[C@H](OC(C)=O)[C@@]2(C)O1 | -2.51 |  |
| O=C(/C=C/c1ccccc1)OCc1ccccc1 | -23.2 |  |
